# From PubChem BioAssay (EPA / NIEHS)
# The source made the active and inactive calls. The calls were made as follows: active = hit-call score of the fitted dose curve at least 0.9, where 1 is the maximum; inactive = score below 0.9.
# Read-out: NAD(P)H dehydrogenase [quinone] 1 (NQO1), NQO1 (gene 1728)
# Test: LTEA_HepaRG_NQO1: Life Technologies and Expression Analysis (LTEA) Assay for NAD(P)H dehydrogenase [quinone] 1 (NQO1) using HepaRG (AID 2283526)
# Conditions: mRNA level, 48 h; actives raise or lower the signal
# Method: LTEA_HepaRG is a cell based, multiplexed-readout assay that uses HepaRG, a human liver cell line, with measurements taken at 48 hours after chemical dosing on a 96-well plate.LTEA_HepaRG_NQO1 is one of 102 assay component(s) measured in the LTEA HepaRG cell culture assay. It is a marker of Diseases associated with NQO1 include Tardive Dyskinesia and Childhood Leukemia.Data from the assay component LTEA_HepaRG_NQO1 was analyzed into 1 endpoint. This assay endpoint, LTEA_HepaRG_NQO1, was analyzed with bidirectional fitting relative to DMSO as the negative control and baseline of activity. Using a type of inducible reporter, measures of mRNA induction for gain or loss-of-signal activity can be used to understand regulation of transcription factor activity. To generalize the intended target to other relatable targets, this assay endpoint is annotated to the oxidoreductase intended target family, where the subfamily is quinone-acceptor.
# A total of 1060 chemcials from the ToxCast library were tested in eight-point concentration-response experiments. Cell culture and cytotoxicity assays were conducted at Thermo Fisher Scientific's Custom Services facility (Madison, WI). A single lot of human HepaRG cells (Thermo Fisher Scientific, Frederick, MD) was used for the cell culture experiments. 96-well format collagen type I coated plates of human HepaRG cells were prepared using established methods. Briefly, cryopreserved HepaRG cells were thawed, plated at a density of approximately 100,000 cells/well in HepaRG Thaw, Plate, and General Purpose media (HPRG770, Thermo Fisher Scientific), and incubated for 48 hours. 0.5% DMSO was selected as vehicle control to balance the requisite need of DMSO in HepaRG cultures to maintain differentiation (for example, baseline metabolism, proportions of hepatocytes vs. cholangiocytes), while enabling further hepatic receptor pathway activation (for example, PXR and CAR) in response to chemical exposure. 48 hours after plating, the culture medium was replaced with HepaRG Serum-Free Incudtion Media. Cells were exposed to each test chemical in duplicate and maintained in CO2 incubators for another 48 hours. Chemical plates were thawed to room temperature and 200x concentrations of treatment groups were prepared. 8-point conentration-reponse curves were made with the highest exposure at 100 uM, followed by half-log dilutions, all in 0.5% DMSO. Each test plate contained variouse controls, induction positive controls (1mM phenobarbital), cytotoxicity positive controls ([…] aflatoxin B1), vehicle controls (0.5% DMSO), and total lysis controls (0.5% DMSO). Cell morphology images were taken using an Essen IncuCyte FLR automated microscope, with six 96-well plates imaged in about 24 minutes. Images were captured and exported and JPEG files. Spent culture media was transfered to black-well plates for the LDH assay, and remaining media was sorted at -80 C for later use. Cells were treated with RLT buffer and frozen until shipped for gene expression analysis. Total RNA was isolated from the cell suspension in 75 uL of Buffer RLT (Qiagen, Germantown, MD 20874) by Quintiles/Expression Analysis (Durham, NC) using a custom isolation procedure. Total RNA from each plate well was transferred to a preamplification plate. Fluidigm's 96.96 Dynamic ArrayTM (Fluidigm, Amsterdam, the Netherlands) technology was used for gene expression analyses by quantitative reverse transcription polymerase chain reaction (qRT-PCR, performed by Quintiles/Expression Analysis, Durham, NC)89. Standard TaqManTM Assays (Applied Biosystems/ThermoFisher Scientific, Foster City, CA) were used to assess the expression of 93 genes selected based on their selectivity and sensitivity to important hepatic receptors known to be modulated by environmental chemicals; importance in human hepatocyte functionality; and hepatotoxicity. […]
Compound,outcome,AC50
O=c1c(-c2ccc(O)cc2)coc2cc(O)ccc12,inactive,–
N#C[C@@H]1CC(F)(F)CN1C(=O)CNC1CC2CCC(C1)N2c1ncccn1 (stereo not given in full),inactive,–
COc1ccc([N+](=O)[O-])cc1N,inactive,–
CC(C)(C)c1cccc(C(C)(C)C)c1O,inactive,–
OCCC(F)(F)C(F)(F)C(F)(F)C(F)(F)C(F)(F)C(F)(F)F,inactive,–
c1ccc2c(c1)ccc1ccccc12,inactive,–
Nc1cccc2c(N)cccc12,inactive,–
CN1CCC[C@H]1c1cccnc1,inactive,–
NC(=O)N1C(=O)C(C(=O)c2cc(Cl)cs2)c2cc(F)c(Cl)cc21 (stereo not given),–,13.3 µM (active)
O=C(O)Cc1cc(I)c(Oc2cc(I)c(O)c(I)c2)c(I)c1,–,33.5 µM (active)
CCCCCCCCC(=O)O,inactive,–
COC(=O)CCCCC(=O)OC,inactive,–
CCCCCCCCCCCCc1ccccc1S(=O)(=O)O,inactive,–
CCN(CC)CCNc1ccc(CNC=O)c2sc3ccc(OC)cc3c(=O)c12,inactive,–
Cc1cc(CCN2CCN(c3nsc4ccccc34)CC2)cc2c1NC(=O)CC2(C)C,inactive,–
C#C[C@]1(O)CC[C@H]2[C@@H]3CCC4=CC(=O)CC[C@@H]4[C@H]3CC[C@@]21C,inactive,–
CCc1ccc(CCOc2ccc(CC3SC(=O)NC3=O)cc2)nc1 (stereo not given),inactive,–
c1ccc2c(c1)Cc1ccccc1-2,inactive,–
Cc1oc(-c2ccccc2)nc1CCOc1ccc(C[C@H](Nc2ccccc2C(=O)c2ccccc2)C(=O)O)cc1,–,29.6 µM (active)
CCCCOCCO,inactive,–

Compound,outcome,AC50
CC[C@H](C)[C@@H](C(=O)O)n1sc2ccccc2c1=O,inactive,–
CCCOc1sc(C(=O)N2CCC(c3cc(CN)ccc3F)CC2)c(C)c1Br,inactive,–
C[C@@H]1C[C@H]2[C@@H]3CCC4=CC(=O)C=C[C@]4(C)[C@@]3(F)[C@@H](O)C[C@]2(C)[C@@]1(O)C(=O)COP(=O)(O)O,inactive,–
CC[C@H](c1ccc(O)cc1)[C@@H](CC)c1ccc(O)cc1,–,81.8 µM (active)
CC(=O)NC1(c2cccc(F)c2)CCN(CC[C@@]2(c3ccc(Cl)c(Cl)c3)CN(c3ccccc3)C(=O)CO2)CC1,inactive,–
OC1CCC(C2CCCCC2)CC1 (stereo not given),inactive,–
CN(C)C=O,inactive,–
CCCCCCCCOC(=O)CCCCCCCCC(=O)OCCCCCCCC,inactive,–
CCCCCCC(=O)O,inactive,–
CCCCC(CC)COC(=O)CCCCC(=O)OCC(CC)CCCC (stereo not given),inactive,–
Cc1cc(C)c(O)c(C)c1,inactive,–
c1ccc2cc3c(ccc4ccccc43)cc2c1,inactive,–
CCCOC(=O)c1ccc(O)cc1,inactive,–
C=C(C)C(=O)OCCC(F)(F)C(F)(F)C(F)(F)C(F)(F)C(F)(F)C(F)(F)F,inactive,–
CCC(C)(C)C1CCC(O)CC1 (stereo not given),inactive,–
CCC(=C(c1ccc(O)cc1)c1ccc(OCCN(C)C)cc1)c1ccccc1,inactive,–
CC1=C(/C=C/C(C)=C/C=C/C(C)=C/C(=O)O)C(C)(C)CCC1,–,11 µM (active)
OCCC(F)(F)C(F)(F)C(F)(F)C(F)(F)C(F)(F)C(F)(F)C(F)(F)C(F)(F)F,inactive,–
CCc1nn(C2CCCCC2)c2cc(C3(C#N)CCC(C(=O)O)CC3)ccc12 (stereo not given),inactive,–
Oc1cc2ccccc2c2ccccc12,inactive,–
